Assay results taken from PubChem BioAssay (NCATS).
Records with an inconclusive call do not appear. Values without a mark were called inactive. Calls follow the shape of the full dose curve; tested in HEK293 reporter line.

Test: qHTS for Inhibitors of the Functional Ribonucleoprotein Complex (vRNP) of Lassa (LASV) Arenavirus: LASV Primary Screen - GLuc reporter signal (AID 1347082); also: nearly all actives have a fitted effect of over 60% in size
Conditions: LASV minigenome vRNP, Gaussia luciferase reporter; series mostly up to 57.5 µM; activity change, negative = inhibition: at the top concentration
% is scaled to controls: 0 for no effect and ±100 for the full control effect.

SMILES | activity change, negative = inhibition
CC12CCC(C1)C(C)(C)C2O (stereo not given) | -17.2% [at 115 µM]
Cc1c(-c2cccc3c(CCCOc4cccc5ccccc45)c(C(=O)O)n(Cc4cccnc4)c23)c(COc2ccc(N3CCN([S+](=O)([O-])N(C)C)CC3)cc2)nn1C | -1.2%
CCCCCc1ccco1 | -1.08%
CC1(C)O[C@H]2C[C@@H]3[C@H]4CCC5=CC(=O)C=C[C@]5(C)[C@@]4(F)[C@@H](O)C[C@]3(C)[C@]2(C(=O)CO)O1 | 7.28%
C[C@@H]1NC(=O)N[C@@H]1CCCCCC(=O)O | -3.36%
CC1=CC(=O)CCC1 | -11.6% [at 115 µM]
Nc1ccn([C@@H]2O[C@H](CO)[C@@H](OP(=O)(O)O)[C@H]2O)c(=O)n1 | 0.238%
CC(C)CNC(=O)/C=C/C=C/CCCCCC/C=C/c1ccc2c(c1)OCO2 | -0.169%
CC1=CC2OC3CC4OC(=O)C=CC=CC(C(C)O)OCC(O)C5(C)OC5C(=O)OCC2(CC1O)C4(C)C31CO1 (stereo not given) | -97.3%
O=C(O)c1cc(N(Cc2ccccc2O)Cc2ccccc2O)ccc1O | -1.77%
CC1=CC(=O)/C(=C(/C)O)C(=O)O1 | -19.9% [at 115 µM]
Fc1ccc(C(c2ccc(F)cc2)N2CCN(CC=Cc3ccccc3)CC2)cc1 | -4.27%
CC(C)C(=O)COc1c2occc2cc2ccc(=O)oc12 | 12.6%
CCCCC/C=C/CC(=O)OC | 9.89% [at 115 µM]
O=C(c1ccccc1)N1CCCCC1 | 0.375%
COc1ccc(-c2coc3cc(OC(C)=O)c(OC)cc3c2=O)cc1 | -11.1%
CC(=O)Nc1ccccc1O | -17.3% [at 115 µM]
CC(C)=CCCC(C)CC=O (stereo not given) | -0.725% [at 115 µM]
CCN1CC2(COC(=O)c3ccccc3N)CCC(OC)C34C5CC6C(OC)CC(O)(C5C6OC)C(O)(C(OC)C23)C14 (stereo not given) | 4.33%
O=C/C=C/c1ccc(O)cc1 | 0.673%
O=C(CO)c1c[nH]c2ccccc12 | -0.335%
CC(C)=CCOc1ccc2ccc(=O)oc2c1 | 0.341%
C[C@@H]1CC[C@]2(C(=O)O[C@@H]3O[C@H](CO)[C@@H](O)[C@H](O)[C@H]3O)CC[C@]3(C)C(=CCC4[C@@]5(C)CC[C@H](O[C@@H]6OC[C@H](O)[C@H](O[C@@H]7O[C@H](CO)[C@@H](O)[C@H](O)[C@H]7O)[C@H]6O)C(C)(C)C5CC[C@]43C)C2[C@]1(C)O (stereo not given in full) | 2.77%
CC1=CCC[C@H]2[C@H](C1)C(=O)C[C@@H](C)[C@]2(C)CC/C(=C/CO)CO | -6.17%
Cn1cnc2c(ncn2[C@@H]2O[C@H](CO)[C@@H](O)[C@H]2O)c1=N | 0.776%

Test: qHTS for Inhibitors of the Functional Ribonucleoprotein Complex (vRNP) of Lassa (LASV) Arenavirus: Viability assay - alamar blue signal for LASV Primary Screen (AID 1347083); also: nearly all actives have a fitted effect of over 80% in size
Conditions: cell viability, alamar blue fluorescence (LASV minigenome counter-screen); series mostly up to 57.5 µM; activity change, negative = reduced viability: at the top concentration

SMILES | activity change, negative = reduced viability
CC1CCC[C@H](O)CCCCCc2cc(O)cc(O)c2C(=O)O1 (stereo not given in full) | -9.08%
C=C1C[C@H](O[C@@H]2O[C@H](CO)[C@@H](O)[C@H](O)[C@H]2O)[C@@H]2[C@H](OC(=O)[C@H]2C)[C@H]2[C@H](C)[C@@H](O)C[C@@H]12 | -10.9%
CCC(C)C(=O)OCCc1ccccc1 (stereo not given) | 14.2% [at 115 µM]
Cc1coc2c1C(=O)C(=O)c1c-2ccc2c(C)cccc12 | 20.7%
CC(C=O)Cc1ccc(C(C)C)cc1 (stereo not given) | 18.4% [at 115 µM]
COc1cc(C(C)=O)cc(OC)c1O | 14%
CC1NC(C(=O)O)Cc2c1[nH]c1ccccc21 (stereo not given) | -1.81%
CCNC(=O)CCCC=CC[C@@H]1[C@H](C=CC(O)CCc2ccccc2)[C@@H](O)C[C@@H]1O (stereo not given in full) | -1.29%
CSC(=S)NCc1c[nH]c2ccccc12 | 16.3%
NC[C@@H]1O[C@@H](O[C@H]2[C@@H](O)[C@H](O[C@@H]3[C@@H](O)[C@@H](N)C[C@H](N)[C@H]3O[C@H]3O[C@H](CN)[C@@H](O)[C@@H](O)[C@H]3N)O[C@H]2CO)[C@H](N)[C@@H](O)[C@@H]1O | -2.61%
C=CC(=O)CCCCC | 21.4% [at 115 µM]
C[C@]12CCC3=C4CCC(=O)C=C4CC[C@@H]3[C@H]1CC[C@@]2(O)CC#N | -3.26%
CC12C=CC(=O)C=C1CCC1C2CCC2(C)C(C(=O)CO)CCC12 (stereo not given) | -28.4%
NC(=O)C1=CN(C2OC(COP(=O)(O)OP(=O)(O)OC[C@H]3O[C@@H](n4cnc5c(N)ncnc54)[C@H](OP(=O)(O)O)[C@@H]3O)C(O)C2O)C=CC1 (stereo not given in full) | -2.63%
CC(C)(O)C1CC[C@@]2(C)C3CCC4[C@@]5(C)CCCC(C)(C)C5C(O)C[C@]4(C)[C@]3(C)CC[C@@H]12 (stereo not given in full) | 2.73%
CC12CCC(C1)C(C)(C)C2O (stereo not given) | -23.8% [at 115 µM]
Cc1c(-c2cccc3c(CCCOc4cccc5ccccc45)c(C(=O)O)n(Cc4cccnc4)c23)c(COc2ccc(N3CCN([S+](=O)([O-])N(C)C)CC3)cc2)nn1C | -22.6%
CCCCCc1ccco1 | 6.07%
CC1(C)O[C@H]2C[C@@H]3[C@H]4CCC5=CC(=O)C=C[C@]5(C)[C@@]4(F)[C@@H](O)C[C@]3(C)[C@]2(C(=O)CO)O1 | -11.7%
C[C@@H]1NC(=O)N[C@@H]1CCCCCC(=O)O | 1.4%

SMILES | activity change, negative = reduced viability
CC1=CC(=O)CCC1 | 9.76% [at 115 µM]
Nc1ccn([C@@H]2O[C@H](CO)[C@@H](OP(=O)(O)O)[C@H]2O)c(=O)n1 | 4.16%
CC(C)CNC(=O)/C=C/C=C/CCCCCC/C=C/c1ccc2c(c1)OCO2 | 9.29%
CC1=CC2OC3CC4OC(=O)C=CC=CC(C(C)O)OCC(O)C5(C)OC5C(=O)OCC2(CC1O)C4(C)C31CO1 (stereo not given) | -139%
O=C(O)c1cc(N(Cc2ccccc2O)Cc2ccccc2O)ccc1O | -0.824%
CC1=CC(=O)/C(=C(/C)O)C(=O)O1 | 1.14% [at 115 µM]
Fc1ccc(C(c2ccc(F)cc2)N2CCN(CC=Cc3ccccc3)CC2)cc1 | -38.8%
CC(C)C(=O)COc1c2occc2cc2ccc(=O)oc12 | -2.67%
CCCCC/C=C/CC(=O)OC | 12.8% [at 115 µM]
O=C(c1ccccc1)N1CCCCC1 | 3.51%
COc1ccc(-c2coc3cc(OC(C)=O)c(OC)cc3c2=O)cc1 | -12.5%
CC(=O)Nc1ccccc1O | 2.12% [at 115 µM]
CC(C)=CCCC(C)CC=O (stereo not given) | 4.89% [at 115 µM]
CCN1CC2(COC(=O)c3ccccc3N)CCC(OC)C34C5CC6C(OC)CC(O)(C5C6OC)C(O)(C(OC)C23)C14 (stereo not given) | -3.71%
O=C/C=C/c1ccc(O)cc1 | 3.85%
O=C(CO)c1c[nH]c2ccccc12 | -12.8%
CC(C)=CCOc1ccc2ccc(=O)oc2c1 | 2.94%
C[C@@H]1CC[C@]2(C(=O)O[C@@H]3O[C@H](CO)[C@@H](O)[C@H](O)[C@H]3O)CC[C@]3(C)C(=CCC4[C@@]5(C)CC[C@H](O[C@@H]6OC[C@H](O)[C@H](O[C@@H]7O[C@H](CO)[C@@H](O)[C@H](O)[C@H]7O)[C@H]6O)C(C)(C)C5CC[C@]43C)C2[C@]1(C)O (stereo not given in full) | 16.7%
CC1=CCC[C@H]2[C@H](C1)C(=O)C[C@@H](C)[C@]2(C)CC/C(=C/CO)CO | 0.309%
Cn1cnc2c(ncn2[C@@H]2O[C@H](CO)[C@@H](O)[C@H]2O)c1=N | 2.9%
